{
  "source": "PubChem BioAssay AID485297",
  "about": "(National Center for Advancing Translational Sciences (NCATS), 2010)",
  "note": "In all, about 320,000 compounds went through this assay and about 9,100 (2.8%) were called active. Entries that show only a call come without a potency. Inconclusive results (about 3%) are left out. Calls come from the whole dose curve; as a rule, active = well fitted activation curve with a large enough effect; inconclusive = small, poorly fitted or top-dose-only effect; inactive = no such curve, though single readings can be large or run the other way. For the sample, actives were picked, then their nearest neighbours and some compounds at random. Potency is the fitted concentration of half-maximal effect.",
  "data": [
    {"assay": "qHTS Assay for Rab9 Promoter Activators; note: nearly all actives have a fitted effect of over 60% in size", "conditions": "Huh7 Rab9 promoter-luciferase reporter, luminescence, 24 h; series mostly up to 9.22 µM", "procedure,_shortened": "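Huh7 cells stably carrying Rab9 promoter–luciferase reporter, plated 1500 cells/well, compound added after 2 h and incubated 24 h at 37 °C; luciferase luminescence then read after 10 min with detection reagent.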", "values": [
      {"smiles": "Cc1csc(NC(=O)C2CCN(S(=O)(=O)c3ccccc3)CC2)n1", "Potency": "inactive"},
      {"smiles": "O=C(CSc1nnc(-c2ccc([N+](=O)[O-])cc2)o1)Nc1ccccn1", "Potency": "398 nM (active)"},
      {"smiles": "Cc1nc2ccccc2c(-c2ccccc2)c1C(=O)c1ccccc1", "Potency": "inactive"},
      {"smiles": "O=C(c1cc2ccccc2o1)N1CCN(S(=O)(=O)c2ccc(Cl)s2)CC1", "Potency": "inactive"},
      {"smiles": "COc1cccc(NC(=O)CN(C)C(=O)c2cc(C3CC3)nn2-c2ccccc2)c1", "Potency": "inactive"},
      {"smiles": "Cc1noc(C)c1-c1ccc2ncnc(NC(C)c3ccco3)c2c1", "note": "(stereo unspecified)", "Potency": "inactive"},
      {"smiles": "CCOc1ccc(NC(=O)c2cccc3c2C(=O)N(CC2CCCO2)C3)cc1", "note": "(stereo unspecified)", "Potency": "inactive"},
      {"smiles": "CCOC(=O)c1cc2ccccc2n1CC(=O)c1ccccc1", "Potency": "inactive"},
      {"smiles": "Cn1c(NC(=O)c2ccc3c(c2)OCO3)cc(=O)n(C)c1=O", "Potency": "inactive"},
      {"smiles": "Cc1ccc(NC(=O)CCNC(=O)c2ccc([N+](=O)[O-])cc2)cc1S(=O)(=O)N1CCOCC1", "Potency": "inactive"},
      {"smiles": "Cc1cc(C(F)(F)F)nc(SCC(=O)Nc2nccs2)n1", "Potency": "inactive"},
      {"smiles": "COc1ccc(C(=O)CSc2nnnn2C)c(OC)c1", "Potency": "inactive"},
      {"smiles": "O=C(NCCS(=O)(=O)NCc1ccc(F)cc1)c1ccccc1", "Potency": "inactive"},
      {"smiles": "COc1ccc(C(=O)NC2=NCCS2)c(OC)c1", "Potency": "1410 nM (active)"},
      {"smiles": "COc1cc(OC)c(NS(=O)(=O)c2cn(C)cn2)cc1Cl", "Potency": "inactive"},
      {"smiles": "O=C(NC(=S)NC1CCCCC1)c1ccc(Cl)cc1", "Potency": "inactive"},
      {"smiles": "Cc1ccc(C(=O)O/N=C(\\N)c2ccccn2)cc1Cl", "Potency": "3160 nM (active)"},
      {"smiles": "CCN(CC)c1ccc(C(=O)N/N=C/c2ccc(N3CCOCC3)cc2)cc1", "Potency": "inactive"},
      {"smiles": "CC(=O)Nc1ccccc1C(=O)C(=O)Nc1ccc(F)cc1", "Potency": "2510 nM (active)"},
      {"smiles": "COc1cc(OC)cc(C(=O)NCC(=O)N2CCCCCCC2)c1", "Potency": "inactive"},
      {"smiles": "Cc1ccccc1CC1(CO)CCCN(C(=O)c2cc(-c3ccccc3)no2)C1", "note": "(stereo unspecified)", "Potency": "inactive"},
      {"smiles": "CN(CC(=O)NC(=O)Nc1ccccc1F)Cc1ccccc1", "Potency": "inactive"},
      {"smiles": "CCCCCCCC(=O)OC(CN1CCCCCC1)CN1CCCC1=O", "note": "(stereo unspecified)", "Potency": "inactive"},
      {"smiles": "Nc1c(C(=O)NCc2ccccc2)sc2nc3c(cc12)C(=O)CCC3", "Potency": "inactive"},
      {"smiles": "Cc1cccc(C)c1OC(=O)CSc1nnc(-c2ccccc2)o1", "Potency": "inactive"},
      {"smiles": "COc1ccc(-c2nnc3n2CCCCC3)cc1", "Potency": "inactive"},
      {"smiles": "O=C(CCSc1ccccc1)N1CCN(c2ccccc2F)CC1", "Potency": "3550 nM (active)"},
      {"smiles": "c1ccc2c(c1)CSc1sccc1C2=C1CCNCC1", "Potency": "inactive"},
      {"smiles": "O=C(CN1C(=O)NC2(CCOc3ccccc32)C1=O)NCc1ccc(F)cc1", "note": "(stereo unspecified)", "Potency": "inactive"},
      {"smiles": "Cc1cccc(NC(=O)/C=C/c2ccc3c(c2)OCO3)n1", "Potency": "562 nM (active)"},
      {"smiles": "Cc1ccc(NC(=O)O/N=C/c2cccc([N+](=O)[O-])c2)cc1", "Potency": "inactive"},
      {"smiles": "CCc1ccc(-c2nn(-c3ccccc3C)cc2C(=O)N2CCN(C3CCS(=O)(=O)C3)CC2)cc1", "note": "(stereo unspecified)", "Potency": "inactive"},
      {"smiles": "COc1ccc(N2C(=O)CC(Nc3ccc(F)cc3)C2=O)c([N+](=O)[O-])c1", "note": "(stereo unspecified)", "Potency": "inactive"},
      {"smiles": "Cn1c(SCC(=O)Nc2nccs2)nnc1-c1cccnc1", "Potency": "inactive"},
      {"smiles": "Cc1cccc(-n2ncc3c(N4CCc5ccccc54)ncnc32)c1", "Potency": "2000 nM (active)"},
      {"smiles": "S=C(NCCc1ccccc1)N1CCCCC1", "Potency": "3160 nM (active)"},
      {"smiles": "CN(C)C(=O)c1ccc(NC(=O)COC(=O)c2cc3c(s2)CCCCC3)cc1", "Potency": "inactive"},
      {"smiles": "O=C(COC(=O)c1ccccc1Cl)NC1CCCCCCC1", "Potency": "inactive"},
      {"smiles": "O=[N+]([O-])c1ccc2oc(-c3cccc(O)c3)nc2c1", "Potency": "3160 nM (active)"},
      {"smiles": "CCOC(=O)c1sc(NC(=O)c2sc(C)nc2C)nc1C", "Potency": "inactive"},
      {"smiles": "COc1ccccc1-c1cc(C(=O)NCCCn2ccnc2)no1", "Potency": "inactive"},
      {"smiles": "Cc1ccccc1Nc1nc(N)nc(CSc2ccccc2)n1", "Potency": "1410 nM (active)"},
      {"smiles": "Cc1cc(C(=O)COC(=O)CCCN2C(=O)c3ccccc3C2=O)c(C)n1C", "Potency": "inactive"},
      {"smiles": "O=C(N/N=C/c1c[nH]c2ccccc12)c1cc2ccccc2o1", "Potency": "inactive"},
      {"smiles": "CCOC(=O)c1cc(-c2ccccc2C)n(Cc2cc(C)no2)n1", "Potency": "inactive"},
      {"smiles": "COc1ccc(C2Nc3ccccc3C(=O)N2Cc2ccccc2)cc1Cn1nnc2ccccc21", "note": "(stereo unspecified)", "Potency": "inactive"},
      {"smiles": "COc1ccc(S(=O)(=O)Nc2ccc3cn[nH]c3c2)cc1[N+](=O)[O-]", "Potency": "inactive"},
      {"smiles": "O=C(Nc1ccc2c(c1)OCO2)c1ccc(N2C(=O)c3ccccc3C2=O)cc1", "Potency": "inactive"},
      {"smiles": "Cc1ccc(CC(=O)Nc2ccc(S(=O)(=O)N3CCOCC3)cc2)cc1C", "Potency": "inactive"},
      {"smiles": "CCCC(=O)Nc1nc2ccc(NC(=O)c3c(F)c(F)c(OC)c(F)c3F)cc2s1", "Potency": "inactive"},
      {"smiles": "CCOc1ccc(S(=O)(=O)N2CCC(C(=O)NCC(=O)Nc3cccc(Cl)c3C)CC2)cc1", "Potency": "inactive"},
      {"smiles": "CN(C(=O)CSc1nnc(-c2ccc3c(c2)OCO3)o1)C1CCS(=O)(=O)C1", "note": "(stereo unspecified)", "Potency": "inactive"},
      {"smiles": "Cc1nc([N+](=O)[O-])cn1CC(=O)Nc1ccc(Cl)cc1", "Potency": "inactive"},
      {"smiles": "C/C=C\\C=C\\C(=O)N1CC2(CC(c3cccc(NC(=O)/C(C)=C\\C)c3)=NO2)C[C@H]1C(N)=O", "note": "(stereo partly specified)", "Potency": "inactive"},
      {"smiles": "CC(=O)c1ccc(NC(=O)c2ccc3c(Cl)c4c(nc3c2)CCCC4)cc1", "Potency": "inactive"},
      {"smiles": "CN(C)c1ccnc2sc(C(=O)c3ccccc3)c(N)c12", "Potency": "2820 nM (active)"},
      {"smiles": "COc1ccc(C)cc1N(C(=O)Cn1nnc(-c2ccc(C)o2)n1)C(C(=O)NC1CCCC1)c1ccncc1", "note": "(stereo unspecified)", "Potency": "inactive"},
      {"smiles": "COc1ccc(C2Nc3ccccc3C(=O)N2c2ccc(F)cc2)cc1Cn1nnc2ccccc21", "note": "(stereo unspecified)", "Potency": "inactive"},
      {"smiles": "CC1(C)O[C@@H]2[C@H](O1)[C@@H](COS(=O)(=O)O)O[C@H]2n1cnc2c(=O)[nH]cnc21", "Potency": "inactive"},
      {"smiles": "COc1ccc(/C=N/S(=O)(=O)c2ccccc2)cc1OC", "Potency": "inactive"},
      {"smiles": "COc1ccc(-c2n[nH]c(C)c2-c2ccccc2OC)c(O)c1", "Potency": "inactive"},
      {"smiles": "Cc1cc(C)cc(NC(=O)C(c2ccccc2)N2CCN(CC(=O)N3CCCC3)CC2)c1", "note": "(stereo unspecified)", "Potency": "inactive"},
      {"smiles": "O=C(NNC(=O)C1CCC1)c1ccccc1", "Potency": "inactive"},
      {"smiles": "O=C(/C=C/c1ccco1)NC(=S)Nc1ccccc1Br", "Potency": "inactive"},
      {"smiles": "Cc1ccc2cc(/C=N/NC(=O)[C@@H]3CCCN3)c(Cl)nc2c1", "Potency": "inactive"},
      {"smiles": "Cc1ccc(-n2nc3cc(Cl)c(NC(=O)c4ccco4)cc3n2)cc1", "Potency": "3550 nM (active)"}
    ]}
  ]
}
